Holding throughout (format): functional
The test system of test [1] is Plasmodium falciparum. As to the kind of experiment: GSK_TCMDC: Inhibition of Plasmodium falciparum 3D7 in whole red blood cells, using parasite LDH activity as an index of growth. Test compounds present at 2uM.
For test [2], the system named is Plasmodium falciparum. As to the kind of experiment: GSK_TCMDC: Inhibition of Plasmodium falciparum Dd2 in whole red blood cells, using parasite LDH activity as an index of growth. Test compounds present at 2uM.
Test [3] has as its system HepG2. As to the kind of experiment: GSK_TCMDC: Percent inhibition of human HepG2 cell line. Test compounds present at 10uM.

Broadly, the Inhibition is the drop in the measured response relative to a control, in per cent. A higher Inhibition goes with strong suppression.

`CCc1ccc(S(=O)(=O)Nc2ccc(CCN3CCC(N4CCCCC4)CC3)cc2)cc1`: the results for the Inhibition in test [1], in test [2] and in test [3] were 100%, 13% and 35%, respectively.
In the case of `Cc1c2ccc(N(C)c3ccnc(Nc4ccc5c(c4)nc(NC(C)C)n5C)n3)cc2nn1C.Cl`, the values for the Inhibition in test [1], in test [2] and in test [3] were 100%, 100% and 2%, respectively.
Regarding `O=C(O)C(F)(F)F.O=S(=O)(NCCN1CCCC1)c1ccc(-c2ccc(CNCc3ccsc3)cc2)s1`, the values for the Inhibition in test [1], in test [2] and in test [3] were 99%, 40% and 31%, respectively.
As for `O=C(/C=C/c1ccc(Cl)c(Cl)c1)NCCCCCN1CC[C@H](NC(=O)c2ccc3c(c2)OCO3)C1`, the results for the Inhibition in test [1], in test [2] and in test [3] were 94%, 3% and 32%, respectively.
For the molecule `CC(C)c1ccc(CN2CCC(CNC(=O)c3cc(-c4ccc(N(C)C)cc4)cs3)C2)cc1.O=C(O)C(F)(F)F` (stereo unspecified), the Inhibition in test [1] was 83%; in test [2], 32%; in test [3] it was 36%.
As to `CN(C)CCNC(=O)[C@H](Cc1ccccc1)NC(=O)c1ccc(O)c(-c2ccc(Cl)c(Cl)c2)c1`, the values for the Inhibition in test [1], in test [2] and in test [3] were 98%, 0% and 0%, respectively.
`O=C(Nc1ccc(Cl)c(Cl)c1)N1CCC(NCc2cccc([N+](=O)[O-])c2)CC1.O=C(O)C(F)(F)F`: the Inhibition in test [1] is 97%; in test [2], 12%; in test [3], 8%.
For the molecule `Cl.O=C(Nc1ccc(NC2=NCCN2)cc1)c1ccc(C(=O)Nc2ccc(NC3=NCCN3)cc2)cc1`, the Inhibition was 91% in test [1], 86% in test [2] and 15% in test [3].
Regarding `CC1(C)N=C(NC(=O)c2ccc([N+](=O)[O-])cc2)N=C(N)N1OCc1ccc2ccccc2c1`, the Inhibition worked out at 95% in test [1], 78% in test [2] and 64% in test [3].
Regarding `CS(=O)(=O)CCNCc1ccc(-c2ccc3c(Nc4ccc(F)cc4Cl)ccnc3c2)o1`, the Inhibition was determined as 100% in test [1], 98% in test [2] and 29% in test [3].
As for `Br.CCC(CCON1C(N)=NC(N)=NC1(C)C)c1ccc(Cl)cc1` (stereo unspecified), the Inhibition turned out to be 94% in test [1], 95% in test [2] and 66% in test [3].
Consider `Cc1cccc2nc(-c3cccc(-c4ccc(C(=O)NCc5nccn5C)cc4)c3)[nH]c12`, for which the Inhibition in test [1] is 100%; in test [2], 9%; in test [3], 18%.
As to `c1ccc(Oc2ccc(Nc3ccnc4cc(-c5csc(CNCCN6CCOCC6)n5)ccc34)cc2)cc1`, the results for the Inhibition in test [1], in test [2] and in test [3] were 100%, 99% and 0%, respectively.
With `COc1cc2c(OC)cccc2cc1CNCCCCCCNCc1cc2cccc(OC)c2cc1OC.CS(=O)(=O)O`, the results for the Inhibition in test [1], in test [2] and in test [3] were 95%, 7% and 59%, respectively.
Taken in the same sequence, the figures for `Cn1cnc(CCNC(=O)c2cccc(-c3ccc(-c4nc5cc(F)ccc5[nH]4)cc3)c2)c1` were 88%, 5% and 26%.
As to `CN1CCCC(CN2CCN(Cc3ccc(-c4ccc(-c5nc6cc(F)ccc6[nH]5)s4)cc3)CC2)C1.O=C(O)C(F)(F)F` (stereo unspecified), the values for the Inhibition in test [1], in test [2] and in test [3] were 100%, 100% and 73%, respectively.
On to `COc1cccc(C2=CC(C)(C)Oc3cc(OCCN(C)C)ccc32)c1.Cl`, for which the values for the Inhibition in test [1], in test [2] and in test [3] were 97%, 96% and 57%, respectively.
Taken in the same sequence, the figures for `O=C(/C=C/c1ccc(Cl)c(Cl)c1)NCCCCCN1CCC(NC(=O)Nc2cccc(Cl)c2Cl)CC1` were 100%, 35% and 99%.
Regarding `Cc1[nH]c(C)c(-c2ccc(-c3ccc(OCC(F)(F)F)cc3)nc2)c(=O)c1Cl`, the figures for the Inhibition in test [1], in test [2] and in test [3] were 94%, 96% and 3%, respectively.
Taken in the same sequence, the figures for `O=C(Nc1ccc(Cn2nc(Cl)c(N3CCCNCC3)cc2=O)cc1)c1ccc(-c2ccccc2)cc1.O=C(O)C(F)(F)F` were 87%, 35% and 93%.
On to `CCCC(=O)c1cnc2c(I)cccc2c1Nc1ccccc1C`, for which the figures for the Inhibition in test [1], in test [2] and in test [3] were 90%, 26% and 7%, respectively.
For the molecule `Cc1ccc(F)c(OCC2CCN(c3ccc(C(=O)NC4CC4)cn3)CC2)c1`, the values for the Inhibition in test [1], in test [2] and in test [3] were 94%, 95% and 4%, respectively.
Turning to `CCCc1cc(OC)c(C[C@@H]2c3cc(O)c(Cl)cc3CCN2C)cc1OC.Cl`, the Inhibition in test [1] is reported as 98%; in test [2] it was 98%; in test [3], 3%.
Regarding `CN(C)CCCOc1ccc(CCCCc2ccc(Cl)cc2C(=O)c2ccccc2)cc1.O=C(O)C(=O)O`, the values for the Inhibition in test [1], in test [2] and in test [3] were 92%, 8% and 8%, respectively.
Consider `CN(C)c1ccc(/C=C2\S/C(=N\c3ccccc3)N(c3ccccc3)C2=O)cc1[N+](=O)[O-]`, for which the Inhibition is listed as 96% in test [1], 82% in test [2] and 9% in test [3].
Taken in the same sequence, the figures for `CCNc1nc(OCC(F)(F)F)nc(N(c2ccccc2)c2ccccc2)n1` were 100%, 83% and 5%.
`COC(=O)c1cccc(CNCc2ccc(-c3ccc(-c4nc5cccc(C)c5[nH]4)cc3)cc2)c1.O=C(O)C(F)(F)F`: the Inhibition is 100% in test [1], 86% in test [2] and 17% in test [3].
Regarding `C=C(C)CSc1nc2c(c(=O)n1Cc1ccco1)C1(CCCCC1)Cc1ccccc1-2`, the Inhibition in test [1] was 97%; in test [2] it was 68%; in test [3] it was 2%.
As for `Cc1cccc(-c2ccc(NC(=O)Nc3ccc4nccc(N5CCN(C)CC5)c4c3)cc2C)n1.Cl`, the Inhibition is 100% in test [1], 95% in test [2] and 4% in test [3].
On to `O=C(NCc1cccc(C(F)(F)F)c1)C(c1cc2ccccc2o1)N1CCN(C(c2ccccc2)c2ccccc2)CC1` (stereo unspecified), for which the Inhibition in test [1] came to 91%; in test [2], 80%; in test [3], 0%.
For `CCCCCc1cnc2nc(N)nc(N)c2c1.O=S(=O)(O)CCO`, the Inhibition amounted to 82% in test [1], 6% in test [2] and 72% in test [3].
Regarding `Cn1nc(-c2ccc(NC(=O)Nc3cc(C(F)(F)F)ccc3F)c(F)c2)c2cnc(NCCCn3ccnc3)nc21.O=C(O)C(F)(F)F`, the results for the Inhibition in test [1], in test [2] and in test [3] were 100%, 97% and 45%, respectively.
`C[C@@H](N/C(=N\c1ccc(-c2ccccc2)cc1)Nc1ccc(C#N)cc1O)c1ccc(Br)cc1`: the Inhibition stood at 99% in test [1], 95% in test [2] and 9% in test [3].
In the same order, the values of `O=S(=O)(Nc1cccc(CCN2CCCCC2CCN2CCCC2)c1)c1ccc(-c2ccccc2)cc1` (stereo unspecified) are 99%, 5% and 31%.
As for `CN(C)Cc1cccc2nc(-c3csc(Cc4cc(Cl)ccc4OCc4ccccc4)n3)[nH]c12`, the values for the Inhibition in test [1], in test [2] and in test [3] were 100%, 77% and 14%, respectively.
For the molecule `COc1cc2nc(NCCCOC(C)C)n3nc(-c4ccccc4)nc3c2cc1OC`, the figures for the Inhibition in test [1], in test [2] and in test [3] were 94%, 97% and 0%, respectively.
Consider `CC=CC(=O)N1CCN(c2nccc(-c3ccc(C(C)(C)C)cc3)n2)CC1`, for which the figures for the Inhibition in test [1], in test [2] and in test [3] were 95%, 70% and 20%, respectively.
With `C=CCOC(=O)N1CCC(CNCc2cccc(-c3ccc(-c4nc5ccccc5[nH]4)s3)c2)C1.O=C(O)C(F)(F)F` (stereo unspecified), the Inhibition in test [1] was 99%; in test [2] it was 63%; in test [3] it was 9%.
On to `CCN(CCCN1CCCCC1)c1cc(C)nc(Nc2ccc(Br)cc2F)n1.O=C(O)C(F)(F)F`, for which the Inhibition amounted to 95% in test [1], 24% in test [2] and 32% in test [3].
As to `O=C(NCC1CCN(Cc2ccc3c(c2)OCCO3)C1)c1cc(-c2cccc(C(F)(F)F)c2)cs1.O=C(O)C(F)(F)F` (stereo unspecified), the Inhibition amounted to 100% in test [1], 1% in test [2] and 31% in test [3].
In the same order, the values of `Cc1c(Cl)cccc1S(=O)(=O)Nc1cccc(CCN2CCC(N3CCCCC3)CC2)c1` are 100%, 82% and 38%.
Taken in the same sequence, the figures for `CNCCNCc1ccc(-c2ccc(-c3nc4ccccc4[nH]3)s2)cc1.O=C(O)C(F)(F)F` were 99%, 15% and 11%.
`COc1ccc2c(c1)ncn2-c1cc(OCc2ccncc2Br)c(C(N)=O)s1`: the Inhibition in test [1] was determined as 95%; in test [2], 50%; in test [3] it was 14%.
For `O=C(Cc1ccccc1)NC(c1ccco1)c1cc(Cl)c2cccnc2c1O` (stereo unspecified), the values for the Inhibition in test [1], in test [2] and in test [3] were 89%, 93% and 44%, respectively.
On to `COc1ccc(CN2CCC2=O)c(OC)c1`, for which the Inhibition in test [1] is reported as 98%; in test [2], 96%; in test [3], 0%.
In the same order, the values of `CC(CN(C)C)C(=O)Nc1ccc(-c2cccc(-c3nc4cc(C(F)(F)F)ccc4[nH]3)c2)cc1` (stereo unspecified) are 100%, 85% and 30%.
For `Cc1cccc(N2C(N)=NC(N)=NC2(C)C)c1C.Cl`, the Inhibition in test [1] came out at 90%; in test [2], 0%; in test [3], 0%.
For the molecule `N#Cc1cccc(NC(=O)Nc2cccc(-c3ccc(-c4nc5cc(C(F)(F)F)ccc5[nH]4)cc3)c2)c1`, the Inhibition came out at 100% in test [1], 99% in test [2] and 54% in test [3].
Regarding `CCOc1cc(Cl)c(C(C)NC(=O)c2ccccc2)cc1OCC` (stereo unspecified), the Inhibition in test [1] amounted to 91%; in test [2], 49%; in test [3], 0%.
`CN1CCN(c2nsc3ccc(-c4ccc(NC(=O)Nc5ccccc5)cc4)cc23)CC1.O=C(O)C(F)(F)F`: the values for the Inhibition in test [1], in test [2] and in test [3] were 100%, 98% and 38%, respectively.
As to `O=C(O)C(F)(F)F.O=S(=O)(NC1CCN(c2ccnc3cc(Cl)ccc23)C1)c1cccc(F)c1` (stereo unspecified), the values for the Inhibition in test [1], in test [2] and in test [3] were 98%, 88% and 19%, respectively.
In the same order, the values of `Cc1ccc(-c2noc(COc3ccccc3C(=O)NC3CCCC3)n2)cc1` are 89%, 92% and 9%.
In the same order, the values of `Cc1ccc(C(=O)Nc2cc(C(F)(F)F)cc(C(F)(F)F)c2)cc1[N+](=O)[O-]` are 100%, 61% and 17%.
Take `Br.CCn1c2c(c(=N)c3ccccc31)CCC2`: the Inhibition was determined as 83% in test [1], 61% in test [2] and 11% in test [3].
On to `Cc1c(CNCCN2CCCCC2)c(C(=O)O)c(C)n1Cc1ccc(Cl)cc1`, for which the figures for the Inhibition in test [1], in test [2] and in test [3] were 97%, 93% and 4%, respectively.
In the case of `COc1ccc(-c2cccc(CNC3CCN(CC4Cn5c(=O)ccc6ccc(F)c4c65)CC3)c2)cc1.O=C(O)C(F)(F)F` (stereo unspecified), the results for the Inhibition in test [1], in test [2] and in test [3] were 100%, 74% and 22%, respectively.
In the same order, the values of `CCOC(=O)NCC(=O)Nc1cccc(-c2cccc(-c3nc4cccc(C)c4[nH]3)c2)c1` are 88%, 35% and 14%.
Taken in the same sequence, the figures for `Cc1cc(C)cc(-n2c(C)cc(/C=C3\SC(=Nc4ccc(Cl)cc4)NC3=O)c2C)c1` were 97%, 97% and 12%.
In the same order, the values of `Nc1nc(N)c2c(ccn2Cc2cc3c(cc2Cl)OCO3)n1` are 98%, 11% and 67%.
As for `COc1cccc2[nH]c(NCCCNCc3cc(Br)cc(Br)c3)nc12`, the Inhibition was found to be 88% in test [1], 2% in test [2] and 5% in test [3].
Taken in the same sequence, the figures for `CC(C)CN1C(=O)c2ccc(C(=O)Nc3nccs3)cc2C1=O` were 89%, 0% and 3%.
For `CN1CCCc2ccc(NC(=O)Nc3ccc(Cl)c(Cl)c3)cc2C1`, the values for the Inhibition in test [1], in test [2] and in test [3] were 89%, 22% and 0%, respectively.
